SMILES strings stand for the structures. Records with an inconclusive call do not appear. Where a call stands in place of a potency, no number is given. Activity calls are given as the source filed them. Unless noted, the call rests on the fitted dose curve; in most records, active means well fitted curve in the direction sought with a large enough effect in the repeat runs; inconclusive means weak or mixed curves; inactive means no such curve, though single readings can be large; an effect the other way counts as inactive or inconclusive.
Potency means the concentration at half of the fitted maximal effect.

Chain of Nuclear receptor subfamily 1 group I member 3 (Homo sapiens) (Q14994 whole entry, looked up): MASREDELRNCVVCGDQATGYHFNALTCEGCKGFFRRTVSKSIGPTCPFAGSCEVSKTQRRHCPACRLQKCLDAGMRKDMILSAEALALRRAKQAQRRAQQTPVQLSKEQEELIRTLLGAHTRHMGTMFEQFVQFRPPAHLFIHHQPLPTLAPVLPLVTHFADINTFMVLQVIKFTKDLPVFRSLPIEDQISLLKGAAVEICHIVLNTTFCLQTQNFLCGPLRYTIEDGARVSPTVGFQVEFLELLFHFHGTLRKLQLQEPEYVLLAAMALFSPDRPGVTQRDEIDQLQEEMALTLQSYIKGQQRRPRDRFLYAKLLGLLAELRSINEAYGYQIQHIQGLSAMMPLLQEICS

The first experiment has as its target Nuclear receptor subfamily 1 group I member 3 (Homo sapiens) (UniProt Q14994). As to the kind of experiment: qHTS assay to identify small molecule antagonists of the constitutive androstane receptor (CAR) signaling pathway (AID 1224838). Further: nearly all actives have a fitted effect of over 40% in size. Conditions: HepG2-CYP2B6-hCAR luciferase, CITCO-stimulated, 24 h; series mostly up to 92.4 µM. In a few lines:
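Antagonism measured as luciferase signal (ONE-Glo, 30 min, room temperature) in CAR-stimulated cells: HepG2-CYP2B6-hCAR double-stable line exposed 24 hr at 37 C to compound in a 15-point series plus 50 nM CITCO.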
With `CCCCCCOC(=O)CCC`, the Potency entry was “inactive”.
Still for that read-out and setting: as for `C=CC(=O)OCC(C)OCC(C)OCC(C)OC(=O)C=C` (stereo not drawn), the entry is “inactive”.
On the same count and under the same terms, to `N=C(N=C(N)N)N1CCOCC1` belongs “inactive”; to `Cc1ccc(O)c([C@H](CCN(C(C)C)C(C)C)c2ccccc2)c1`, “inactive”; to `Cn1sccc1=O`, 24.3 µM (active).
On the same count and under the same terms, as for `CCOC(=O)CC(=O)c1cc(F)c(Cl)nc1Cl`, the entry is “inactive”.
In the case of `CC(C)CCCC(C)CCO` (stereo not drawn), the Potency result was “inactive”.
`Cc1cc(C)c(S(=O)(=O)O)cc1N=Nc1cc(S(=O)(=O)O)c2ccccc2c1O`: the Potency entry is “inactive”.
Same read-out and setting: as for `Oc1ccc2c(c1)OCO2`, the entry is “inactive”.
Same read-out and setting: to `CCN(CC)CCOC(=O)C1(c2ccccc2)CCCC1` belongs “inactive”; to `O=C1CCCCCO1`, “inactive”.
The same measure, in the same setting: to `CC(C)CCCCCCOC(=O)c1ccc(C(=O)OCCCCCCC(C)C)c(C(=O)OCCCCCCC(C)C)c1` belongs “inactive”; to `COC(Cc1ccccc1)OC`, “inactive”.
As for `O=C(c1ccccc1)c1ccc2n1CCC2C(=O)O` (stereo not drawn), the Potency result was “inactive”.
The same measure, in the same setting: to `CC(Cc1cccc(C(F)(F)F)c1)NCCOC(=O)c1ccccc1` (stereo not drawn) belongs “inactive”; to `Cc1cc(NC(=O)C(=O)O)cc(C)c1Oc1ccc(O)c2c1CCC2`, “inactive”.
The same measure, in the same setting: to `O=C(NS(=O)(=O)/C=C/c1cccs1)c1ccc(F)cc1Br` belongs “inactive”.
The same measure, in the same setting: as for `CC(=O)CC(=O)c1ccccc1`, the figure is 10.9 µM (active); as for `CCOC(=O)C1=C(C)NC(C)=C(C(=O)OC)C1c1cccc([N+](=O)[O-])c1` (stereo not drawn), “inactive”; as for `N#Cc1cc2ccccc2c2ccccc12`, “inactive”.
Regarding `CCCCCCCCC(CO)CCCCCC` (stereo not drawn), the Potency entry was “inactive”.
On the same count and under the same terms, to `C1=Cc2ccccc2C1` belongs “inactive”; to `CN(C)CC/C=C1\c2ccccc2COc2ccccc21`, “inactive”.
Still for that read-out and setting: to `Cc1cc(O)ccc1N` belongs 3.08 µM (active); to `COc1ccc2[nH]c(S(=O)Cc3ncc(C)c(OC)c3C)nc2n1` (stereo not drawn), “inactive”.
Still for that read-out and setting: to `N#Cc1c(F)cccc1F` belongs “inactive”; to `C#CCOC(=O)[C@@H](C)Oc1ccc(Oc2ncc(Cl)cc2F)cc1`, “inactive”; to `COCCCCCCCCOCCC[Si](C)(O[Si](C)(C)C)O[Si](C)(C)C`, 48.6 µM (active).
Regarding `CN(C)CCCNCCCN`, the Potency entry was “inactive”.
As to `NCc1ccccc1`, the Potency entry was “inactive”.

The next experiment has the same target. The experiment is described as follows: qHTS assay to identify small molecule agonists of the constitutive androstane receptor (CAR) signaling pathway (AID 1224839). Further: nearly all actives have a fitted effect of over 15% in size. As to conditions: HepG2 hCAR CYP2B6-luciferase, agonist mode, 24 h; series mostly up to 92.4 µM. In a few lines: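 HepG2 cells stably expressing hCAR and a CYP2B6-2.2kb luciferase reporter were treated with compounds at 15 concentrations plus 0.75 uM PK11195 (final) for 24 h at 37 C; luminescence was read after ONE-Glo addition.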
(Quantitative high-throughput screening tests each substance at several concentrations.)
As to `CCCCCCOC(=O)CCC`, the Potency entry was “inactive”.
Same read-out and setting: as for `C=CC(=O)OCC(C)OCC(C)OCC(C)OC(=O)C=C` (stereo not drawn), the entry is “inactive”; as for `N=C(N=C(N)N)N1CCOCC1`, “inactive”.
Same read-out and setting: as for `Cc1ccc(O)c([C@H](CCN(C(C)C)C(C)C)c2ccccc2)c1`, the entry is “inactive”.
Still for that read-out and setting: to `Cn1sccc1=O` belongs “inactive”; to `CCOC(=O)CC(=O)c1cc(F)c(Cl)nc1Cl`, “inactive”.
Regarding `CC(C)CCCC(C)CCO` (stereo not drawn), the Potency result is “inactive”.
Take `Cc1cc(C)c(S(=O)(=O)O)cc1N=Nc1cc(S(=O)(=O)O)c2ccccc2c1O`: the Potency entry was “inactive”.
Still for that read-out and setting: as for `Oc1ccc2c(c1)OCO2`, the entry is “inactive”.
Regarding `CCN(CC)CCOC(=O)C1(c2ccccc2)CCCC1`, the Potency entry was “inactive”.
Still for that read-out and setting: to `O=C1CCCCCO1` belongs “inactive”; to `CC(C)CCCCCCOC(=O)c1ccc(C(=O)OCCCCCCC(C)C)c(C(=O)OCCCCCCC(C)C)c1`, “inactive”; to `COC(Cc1ccccc1)OC`, “inactive”.
Turning to `CC(Cc1cccc(C(F)(F)F)c1)NCCOC(=O)c1ccccc1` (stereo not drawn), the Potency entry was “inactive”.
On the same count and under the same terms, to `Cc1cc(NC(=O)C(=O)O)cc(C)c1Oc1ccc(O)c2c1CCC2` belongs “inactive”; to `O=C(NS(=O)(=O)/C=C/c1cccs1)c1ccc(F)cc1Br`, “inactive”.
On the same count and under the same terms, as for `CC(=O)CC(=O)c1ccccc1`, the entry is “inactive”.
Same read-out and setting: as for `CCOC(=O)C1=C(C)NC(C)=C(C(=O)OC)C1c1cccc([N+](=O)[O-])c1` (stereo not drawn), the entry is “inactive”.
For `N#Cc1cc2ccccc2c2ccccc12`, the Potency was 27.4 µM (active).
Turning to `CCCCCCCCC(CO)CCCCCC` (stereo not drawn), the Potency entry was “inactive”.
Still for that read-out and setting: as for `CN(C)CC/C=C1\c2ccccc2COc2ccccc21`, the entry is “inactive”.
Same read-out and setting: as for `Cc1cc(O)ccc1N`, the entry is “inactive”; as for `COc1ccc2[nH]c(S(=O)Cc3ncc(C)c(OC)c3C)nc2n1` (stereo not drawn), 26.6 µM (active); as for `N#Cc1c(F)cccc1F`, “inactive”.
On to `C#CCOC(=O)[C@@H](C)Oc1ccc(Oc2ncc(Cl)cc2F)cc1`, for which the Potency result was “inactive”.
On the same count and under the same terms, to `COCCCCCCCCOCCC[Si](C)(O[Si](C)(C)C)O[Si](C)(C)C` belongs “inactive”.
Still for that read-out and setting: as for `CN(C)CCCNCCCN`, the entry is “inactive”; as for `NCc1ccccc1`, “inactive”.

Tested on in a further experiment: not listed separately
As to the kind of experiment: qHTS assay to identify small molecule antagonists of the estrogen related receptor signaling pathway with the pleiotropic PPARgamma coactivator (PGC) from Tox21 10K library - cell viability counter screen (AID 1224840; active means well fitted cell-killing curve with a large enough effect in the repeat runs, not every such curve was filed as active; further: nearly all actives have a fitted effect of over 40% in size). Conditions: PGC/ERR reporter cells viability, CellTiter-Fluor, 17.5 h; series mostly up to 92.4 µM. In a few lines:
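Counter-screen for cytotoxicity: after 17.5 h compound exposure at 37 C, CellTiter-Fluor reagent added to PGC/ERR cells for 30 min and fluorescence read. Cells were seeded at 2,000 per well 6 h before dosing.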
Consider `CCCCCCOC(=O)CCC`, for which the Potency result was “inactive”.
Still for that read-out and setting: as for `C=CC(=O)OCC(C)OCC(C)OCC(C)OC(=O)C=C` (stereo not drawn), the figure is 54.5 µM (active).
For `N=C(N=C(N)N)N1CCOCC1`, the Potency entry was “inactive”.
Turning to `C1CCC2OC2C1` (stereo not drawn), the Potency result is “inactive”.
The same measure, in the same setting: to `Cn1sccc1=O` belongs “inactive”; to `CCOC(=O)CC(=O)c1cc(F)c(Cl)nc1Cl`, “inactive”; to `CC(C)CCCC(C)CCO` (stereo not drawn), “inactive”.
On the same count and under the same terms, to `O=C1CCCCCO1` belongs “inactive”.
In the case of `CC(C)CCCCCCOC(=O)c1ccc(C(=O)OCCCCCCC(C)C)c(C(=O)OCCCCCCC(C)C)c1`, the Potency result is “inactive”.
On the same count and under the same terms, as for `COC(Cc1ccccc1)OC`, the entry is “inactive”; as for `O=C(c1ccccc1)c1ccc2n1CCC2C(=O)O` (stereo not drawn), “inactive”.
Same read-out and setting: as for `CC(Cc1cccc(C(F)(F)F)c1)NCCOC(=O)c1ccccc1` (stereo not drawn), the entry is “inactive”; as for `N#CCc1cccc(C(F)(F)F)c1`, “inactive”; as for `SC1CCCC1`, “inactive”.
For `Cc1cc(NC(=O)C(=O)O)cc(C)c1Oc1ccc(O)c2c1CCC2`, the Potency entry was “inactive”.
Still for that read-out and setting: as for `O=C(NS(=O)(=O)/C=C/c1cccs1)c1ccc(F)cc1Br`, the entry is “inactive”; as for `CC(=O)CC(=O)c1ccccc1`, “inactive”.
The same measure, in the same setting: as for `COc1ccc([C@@H]2Sc3ccccc3N(CCN(C)C)C(=O)[C@@H]2OC(C)=O)cc1`, the entry is “inactive”.
Consider `CCOC(=O)C1=C(C)NC(C)=C(C(=O)OC)C1c1cccc([N+](=O)[O-])c1` (stereo not drawn), for which the Potency result was “inactive”.
Still for that read-out and setting: as for `N#Cc1cc2ccccc2c2ccccc12`, the entry is “inactive”; as for `CCCCOC(O)CC` (stereo not drawn), “inactive”; as for `CC(C)c1ccccc1C(C)C`, “inactive”.
On the same count and under the same terms, to `CCCCCCCCC(CO)CCCCCC` (stereo not drawn) belongs “inactive”; to `CCCCCCCCCCCCCCCBr`, “inactive”.
The same measure, in the same setting: to `COc1ccc2[nH]c(S(=O)Cc3ncc(C)c(OC)c3C)nc2n1` (stereo not drawn) belongs “inactive”.
Turning to `N#Cc1c(F)cccc1F`, the Potency result is “inactive”.
Turning to `C#CCOC(=O)[C@@H](C)Oc1ccc(Oc2ncc(Cl)cc2F)cc1`, the Potency entry is “inactive”.
Still for that read-out and setting: as for `CN(C)CCCNCCCN`, the entry is “inactive”.
Same read-out and setting: to `COc1cc(C(C)(C)C)c(O)c(C(C)(C)C)c1` belongs “inactive”.
Same read-out and setting: to `NCc1ccccc1` belongs “inactive”.

The values above are taken from PubChem BioAssay (Tox21).
